In PubChem BioAssay (NCI) one finds growth data, which are given here for nine compounds.

Assay in all cases: NCI-60 one-dose screen, 48 h (100 = growth as untreated, 0 = no growth, -100 = all killed)
Common to all, as to conditions: 10 µM unless noted

Experiment [1] deals with SK-MEL-2 melanoma.
Experiment [2] deals with SN12C renal.
Experiment [3] relates to UO-31 renal.
The test system of experiment [4] is TK-10 renal.
Experiment [5] relates to A498 renal.
In experiment [6] the test system is CCRF-CEM leukemia.
Experiment [7] has as its system MOLT-4 leukemia.
Experiment [8] deals with RPMI-8226 leukemia.
In experiment [9] the test system is OVCAR-8 ovarian.
Experiment [10] concerns OVCAR-5 ovarian.
In experiment [11] the test system is OVCAR-4 ovarian.
The test system of experiment [12] is SK-OV-3 ovarian.
Experiment [13] has as its system IGROV1 ovarian.
Experiment [14] concerns OVCAR-3 ovarian.
Experiment [15] has as its system HS 578T breast.
The test system of experiment [16] is NCI/ADR-RES ovarian.
The test system of experiment [17] is EKVX NSCLC.
In experiment [18] the test system is ACHN renal.
The test system of experiment [19] is CAKI-1 renal.
Experiment [20] concerns SR leukemia.

About 83,000 compounds went through this panel and 20% of them were active in at least one assay; those are over-represented in the sample as a whole.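 Step 1: grow cells in 96-well plates. Step 2: add test compound at a single concentration. Step 3: incubate 48 h. Step 4: record percent growth.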 Unmarked numbers belong to inactive results. Active and inactive are the calls of the source. The calls were made as follows: active = growth percent below 10; inactive = the rest.

On to `CCOC(=O)c1cc(C)[nH]c(=O)c1C#N`, for which the growth was 104% in [1]; 102% in experiment [2]; 105% in experiment [3]; 101% in experiment [4]; 108% in experiment [5]; 81.9% in experiment [6]. For the same compound, the growth in experiment [7] is 72.1%; in [8], 80.4%; in experiment [9], 108%; in [10], 105%; in [11], 107%; in experiment [12], 95.4%. Moreover, the growth in experiment [13] is 118%; in experiment [14], 105%; in experiment [15], 107%; in experiment [16] it was 109%.
Turning to `COC(=O)Cc1cc(COC(C)=O)ccc1C`, the growth in [17] is 119%; in [2], 114%; in experiment [3], 81.3%; in experiment [4] it was 88.5%; in experiment [18] it was 103%; in [19], 116%. The growth in [5] is 95.4%; in experiment [6], 96.1%; in experiment [7], 98.4%; in experiment [20], 75.4%; in experiment [8], 110%; in experiment [9] it was 108%. In addition, the growth in [10] was 103%; in [11], 114%; in experiment [12] it was 125%; in [13], 107%; in [14] it was 109%; in experiment [15], 112%. Besides, the growth in experiment [16] is 107%.
As for `NNc1ncnc2nc[nH]c12`, the growth in experiment [1] is -7.36% (active); in experiment [3], 30.9%; in [4], 67.1%; in experiment [18], 41.1%; in experiment [19] it was 42.3%; in [5], 55.1%. Further, the growth in experiment [6] is 37.8%; in experiment [7], 56.2%; in [20], 32.5%; in experiment [8], 13.4%; in experiment [9], 16.4%; in experiment [10], 63.7%. In addition, the growth in experiment [11] is 44.6%; in experiment [14], 79%; in experiment [15] it was 84.8%; in [16] it was 42.7%.
As to `N#C/C(=C\c1ccc(C#N)cc1)C(=O)c1ccccc1`, the growth in experiment [1] was 101%; in experiment [3], 89.1%; in [4], 132%; in experiment [18], 101%; in experiment [5] it was 118%; in [6] it was 92.9%. Moreover, the growth in [9] was 101%; in experiment [10], 104%; in experiment [11], 98.7%; in [12], 109%; in experiment [14], 105%; in [15], 116%. Moreover, in experiment [16], the growth was 98.7%.
As for `Cc1ccc(C2CCCCC2)cc1Br`, the growth in experiment [1] was 99%; in experiment [2], 101%; in [3], 83.2%; in experiment [4], 98.7%; in experiment [19], 90.3%; in experiment [5], 88.6%. In addition, the growth is 103% in [6]; 110% in [7]; 91.4% in experiment [20]; 100% in experiment [8]; 98.4% in experiment [9]; 94.3% in experiment [10]. The growth in experiment [11] is 119%; in experiment [12] it was 96.5%; in experiment [13], 101%; in experiment [14], 104%; in experiment [15], 96.4%; in [16] it was 97.7%.
`CC1(C)CCC(C)(C)NC(=S)N1`: the growth in experiment [1] is 94.1%; in [2] it was 97.1%; in experiment [3] it was 88.2%; in [4] it was 98%; in experiment [19], 100%; in experiment [5] it was 112%. The growth is 102% in experiment [6]; 97.5% in experiment [7]; 92.1% in experiment [20]; 96.4% in experiment [8]; 106% in [9]; 102% in experiment [10]. Also, the growth in experiment [11] was 107%; in [12], 105%; in experiment [13] it was 121%; in experiment [14], 111%; in [15], 109%; in experiment [16], 108%.
For the compound `C1CCc2onc(-c3noc4c3CCCCC4)c2CC1`, the growth in experiment [17] is 106%; in experiment [2], 95.6%; in experiment [3] it was 91.1%; in experiment [4], 108%; in experiment [18] it was 113%; in experiment [19], 95.6%. Also, the growth in experiment [5] is 146%; in experiment [6], 99.3%; in experiment [7], 102%; in experiment [20] it was 92.4%; in experiment [8], 111%; in [9] it was 109%. Also, the growth was 103% in experiment [10]; 109% in experiment [11]; 106% in experiment [12]; 115% in experiment [13]; 127% in experiment [14]; 115% in experiment [15]. The growth in experiment [16] was 115%.
Regarding `CC1=CC(=Nc2ccc(N(C)C)cc2)C=C(C)C1=O`, the growth in experiment [17] was 93%; in experiment [2], 97.3%; in experiment [3], 62.3%; in experiment [4], 133%; in experiment [18] it was 77.3%; in experiment [19], 91.2%. Also, the growth in [5] was 76.8%; in experiment [6] it was 76.1%; in experiment [7] it was 87.6%; in experiment [20], 88.1%; in experiment [8], 39.7%; in experiment [9] it was 88.9%. The growth in experiment [10] is 108%; in experiment [11], 45.2%; in experiment [12], 97.1%; in [13], 96.1%; in experiment [14] it was 60%; in [15], 90.8%. Further, the growth in [16] is 83.2%.
For `Ic1cccs1`, the growth in experiment [1] is 97.9%; in experiment [2], 98.9%; in experiment [3], 90.5%; in experiment [4] it was 95.8%; in experiment [19], 101%; in experiment [5] it was 96.5%. The growth in [6] is 96%; in [7], 98.9%; in [20] it was 97.9%; in experiment [8] it was 106%; in experiment [9], 99.2%; in [10], 107%. Besides, the growth in experiment [11] was 102%; in [12] it was 115%; in experiment [13], 105%; in [14] it was 107%; in experiment [15], 98.8%; in experiment [16], 98.8%.
